Results filed as inconclusive are left out. A number with no mark means an inactive call. Calls of active or inactive are those of the source. Calls follow the shape of the dose curve; as a rule, active = well fitted activation curve with a large enough effect; inconclusive = small, poorly fitted or top-dose-only effect; inactive = flat fitted curve, though single readings scatter.
test: qHTS for Inhibitors of Cell Surface uPA Generation: Confirmatory Assay for Cherry-picked Compounds; settings: cell surface uPA activity generation, qHTS confirmation; series mostly up to 115 µM; inhibition: at the top concentration; as to inhibition: 0% is about no effect
Procedure, shortened: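 RAW 264.7 cells at 4000/well, incubated overnight, then treated with compounds. After 24 h at 37 C, viability was read by ATPlite luminescence. An increase in signal indicates blocked uPA-dependent LF entry.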
Potency is read from the fitted curve at half-maximal effect.

SMILES	inhibition [%]	Potency
O=C(C1CCN(c2nnc(N3CCCC3=O)s2)CC1)N1CCN(c2cccc(C(F)(F)F)c2)CC1	-2.97	
O=[N+]([O-])c1ccc(-c2cn3c(n2)SCC3)cc1	-1.85	
COc1ccc(N2CCN(C(=O)COc3ccc4c(C)c(C)c(=O)oc4c3C)CC2)cc1	-1.45	
COc1ccc(NC(=O)c2cccnc2N2CCOCC2)cc1	0.0181	
CNC(=O)[C@@H]1CCC(=O)N1	-2.39	
Cc1nc([N+](=O)[O-])cn1CCCCN1C(=O)c2ccccc2C1=O	-1.31	
COc1ccc(Cc2nnc(Nc3ccc(C)cc3)o2)cc1OC	-0.266	
COc1ccccc1C(=O)Nc1cccc(C(=O)c2ccccc2)c1	-2.99	
O=C(O)c1ccc(-n2nnnc2SCc2cccc(Br)c2)cc1	-2.5	
COc1ccc(C(=O)NC(C)c2cnn(-c3ccccn3)c2C)o1 (centres undefined)	-1.83	
CCC(NC(=O)Cc1c(C)c2c(cc(C)c3c(C)c(C)oc32)oc1=O)C(=O)O (centres undefined)	-3.68	
Cc1ccc(S(=O)(=O)N2CCOCC2)cc1C(=O)OC1CCOC1=O (centres undefined)	-2.34	
CCCCCOC(=O)Nc1nnc(CCCCC)s1	2.17	
NS(=O)(=O)c1ccc(CCNC(=O)c2ccc(Cl)s2)cc1	0.106	
COC(=O)/C(C#N)=C\c1c(OC)[nH]c2ccccc12	-0.852	
Cc1ccc(C2=NS(=O)(=O)N(C)C(C(=O)NC3CCCC3)=C2)cc1	-1.27	
Cc1c(NC(=S)Nc2ccc(Cl)cc2)c(=O)n(-c2ccccc2)n1C	-0.742	
CC1(C)C([N+](=O)[O-])C(c2ccc(F)cc2)NC(c2ccc(F)cc2)C1[N+](=O)[O-] (centres undefined)	6.56	
CCOC(=O)C1=CC[C@@H](c2cc3ccc(OC)cc3n2C)N(S(=O)(=O)c2ccc(C)cc2)[C@H]1C(=O)OCC	-1.93	
COC(=O)c1cc(CNC(=O)c2ccc(N3CCCC3)c([N+](=O)[O-])c2)ccc1OC	-2.35	

SMILES	inhibition [%]	Potency
CN(C)c1ccc(S(=O)(=O)N2CCC(Cc3ccccc3)CC2)cn1	-0.623	
Cc1ccnc(NC(=O)CCNS(=O)(=O)c2ccc(C)c(C)c2)c1	-1.55	
O=C(c1cccc(F)c1)N1CCN(Cc2cccc(Br)c2)CC1	-2.25	
Cc1ccc2[nH]c(CN3CCN(C)C(CCO)C3)c(C)c2c1 (centres undefined)	7.04	
COc1cccc(NC(=O)CSc2nc3ncc(Br)cc3[nH]2)c1	-0.495	
O=C(N/N=C/c1cccs1)c1ccco1	-2.33	
O=C(CN1CCCC1)Nc1cccc(Cl)c1Cl	1.68	
Cc1ccc(S(=O)(=O)NCC(=O)N/N=C/c2ccc(Cl)cc2)cc1	-1.38	
CC1=NN(C(N)=S)C(=O)C1N=Nc1ccccc1C(=O)O (centres undefined)	-1.34	
CN(CC(=O)NCCCn1ccnc1)S(=O)(=O)c1ccc(Cl)cc1	-0.102	
O=C(Nc1c(C(=O)O)oc2ccc(Br)cc12)c1ccccc1	-3.83	
COc1cc(/C=N/NC(=O)c2cc(-c3ccco3)nc3ccccc23)cc(OC)c1O	-2.85	
C[n+]1c2cc(N)ccc2cc2ccc(N)cc21	-3.52	
Cc1cnc(CNC(=O)CC2C(=O)NCCN2Cc2ccccc2C(F)(F)F)cn1 (centres undefined)	-0.319	
Cn1c(SCC(=O)NCCc2ccccc2)ncc(C(=O)Nc2ccc(F)cc2)c1=O	-0.414	
O=C(/C=C/c1cccc(F)c1)Nc1cc(S(=O)(=O)N2CCOCC2)ccc1Cl	-2.51	
COc1ccc(NS(=O)(=O)c2cccc(C(=O)NCc3ccccc3CN3CCCC3)c2)cc1		7.36 µM (active)
COc1ccc(C)cc1NC(=O)CSCc1cc(=O)n2c(C)csc2n1	0.197	
CC(C)Cn1cnc2c(N)nc3ccccc3c21	12.8	

From PubChem BioAssay AID720519 (National Center for Advancing Translational Sciences (NCATS), 2013)
